# Laboratory results from PubChem BioAssay (NCI).
# Compounds without any hit were thinned out: in the full panel of roughly 83,000, 20% have a hit.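 Step 1: grow cells in 96-well plates. Step 2: add test compound at a single concentration. Step 3: incubate 48 h. Step 4: record percent growth.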 Unmarked numbers belong to inactive results. Calls of active or inactive are those of the source. Rule for the calls: active = growth percent below 10; inactive = the rest.
# How the values were obtained:
# Test in all cases: NCI-60 one-dose screen, 48 h (100 = growth as untreated, 0 = no growth, -100 = all killed)
# Conditions in all cases: 10 µM unless noted
# HCT-15 colon = test system: HCT-15 colon
# HT29 colon = test system: HT29 colon
# SNB-75 CNS = test system: SNB-75 CNS
# SNB-19 CNS = test system: SNB-19 CNS
# U251 CNS = test system: U251 CNS
# PC-3 prostate = test system: PC-3 prostate
# SK-MEL-5 melanoma = test system: SK-MEL-5 melanoma
# UACC-62 melanoma = test system: UACC-62 melanoma
# SK-MEL-28 melanoma = test system: SK-MEL-28 melanoma
# SK-MEL-2 melanoma = test system: SK-MEL-2 melanoma
# EKVX NSCLC = test system: EKVX NSCLC
# SN12C renal = test system: SN12C renal
# UO-31 renal = test system: UO-31 renal
# TK-10 renal = test system: TK-10 renal
# ACHN renal = test system: ACHN renal
# CAKI-1 renal = test system: CAKI-1 renal
# CCRF-CEM leukemia = test system: CCRF-CEM leukemia
# MOLT-4 leukemia = test system: MOLT-4 leukemia
# LOX IMVI melanoma = test system: LOX IMVI melanoma
# A498 renal = test system: A498 renal
Structure (SMILES),growth (HCT-15 colon),growth (HT29 colon),growth (SNB-75 CNS),growth (SNB-19 CNS),growth (U251 CNS),growth (PC-3 prostate),growth (SK-MEL-5 melanoma),growth (UACC-62 melanoma),growth (SK-MEL-28 melanoma),growth (SK-MEL-2 melanoma),growth (EKVX NSCLC),growth (SN12C renal),growth (UO-31 renal),growth (TK-10 renal),growth (ACHN renal),growth (CAKI-1 renal),growth (CCRF-CEM leukemia),growth (MOLT-4 leukemia),growth (LOX IMVI melanoma),growth (A498 renal)
Cc1ccc(C(=O)Nc2cc(-n3ccnc3)cc(C(F)(F)F)c2)cc1-n1cc(-c2cnc3cccnn23)nn1,97.4%,39.2%,132%,118%,112%,123%,73%,19.5%,34.6%,61.1%,117%,105%,61.4%,135%,97.8%,113%,96%,105%,,
CC1=C(C(=O)Nc2ccccc2)C(c2cccc(Cl)c2Cl)n2c(nc3ccccc32)N1 (centres undefined),35.5%,22.1%,47.2%,67.5%,57.2%,18.1%,46.7%,,65.5%,75.2%,46.3%,53.4%,33.7%,57.8%,42.5%,36.4%,29.8%,7.7% (active),49.5%,35%
COc1ccc2c(c1)C(Sc1ccc(Br)cc1)c1c(nc(N)c(C#N)c1N)O2 (centres undefined),76.3%,91.1%,80.4%,80.6%,77.2%,48.2%,85.6%,76.4%,104%,94.3%,67%,77.1%,43.7%,108%,79.7%,80.3%,9.55% (active),55%,,103%
COc1ccc(C(=O)/C=C/c2ccc3c(c2)OCCO3)cc1S(N)(=O)=O,41.9%,33.4%,82.5%,51.4%,12.2%,103%,99.8%,87.9%,101%,114%,84.8%,68.6%,48.5%,95.6%,69.6%,85.6%,91%,37.4%,,
COc1ccc2nc(NC(=O)c3ccc(N(C)C)cc3)sc2c1,59.4%,100%,101%,84.4%,93.5%,71.3%,55.7%,,95%,88.8%,63.4%,85.6%,46.7%,115%,77.5%,79.6%,47.7%,43.1%,87%,95.6%
CS(=O)(=O)Nc1cc(-c2ccc3ncnc(Nc4ccc(OCc5cccnc5)c(Cl)c4)c3c2)cnc1Cl,13.1%,5.66% (active),10.7%,-0.382% (active),-34.2% (active),3.42% (active),-94.5% (active),-64.3% (active),,-76.7% (active),-24.4% (active),8.19% (active),23.2%,-27% (active),32%,1.71% (active),11%,-50.6% (active),,-25.6% (active)
c1ccc(CSc2nnc(-c3ccc4nc(-c5ccccc5)[nH]c4c3)o2)cc1,12.7%,42.5%,-51.4% (active),16.3%,4.61% (active),26.6%,29.4%,,-4.76% (active),57.5%,57.3%,-48.3% (active),40.6%,-2.54% (active),1.16% (active),-44.9% (active),73.8%,58.2%,-43.6% (active),-8.46% (active)
O=C1/C(=C/c2cccc3c2OCO3)Cc2c(F)cc(Br)cc21,102%,118%,97.1%,103%,105%,107%,101%,,115%,111%,94.4%,111%,90%,115%,108%,94.6%,103%,106%,99.8%,152%
O=C1CCC(N2C(=O)c3cccc(NCCOCCOCCOCCC(=O)NCCCC(=O)NC(c4ccc5c(c4)OCO5)c4cc(Cl)c5cccnc5c4O)c3C2=O)C(=O)C1 (centres undefined),88.8%,28.5%,62.7%,28.5%,27.2%,32.5%,43.6%,0.155% (active),20.4%,-5.74% (active),38.1%,26.9%,64.5%,95.2%,89.3%,69.8%,-4.69% (active),8.18% (active),,104%
NC(=O)c1ccc(-c2ccc3ncnc(N4CCc5cc(F)c(Cl)cc54)c3c2)cn1,59.9%,91.6%,106%,74.3%,87.4%,50.8%,76.2%,71.8%,91.7%,,19.5%,61.9%,33.1%,28.2%,30.3%,,44.2%,18.4%,,74.7%
COc1cc2cc(C(=O)N3C[C@@H](CCl)c4c3cc(OC(=O)N(CCC(=O)N3CCN(C)CC3)C3CCCCC3)c3ccccc43)[nH]c2c(OC)c1OC,-34.5% (active),-34.5% (active),-75.7% (active),-5.79% (active),-63.4% (active),-17.8% (active),-99.2% (active),,-97.5% (active),-82.4% (active),-78.8% (active),-82.8% (active),-73.2% (active),-71.3% (active),-84.6% (active),-79.1% (active),-34.3% (active),-19.8% (active),-96.6% (active),-19.9% (active)
O=C(CSc1nc2ccccc2c(=O)[nH]1)NNC(=O)c1ccccc1Cl,107%,109%,72.6%,92.4%,96.3%,123%,106%,110%,148%,105%,109%,112%,91.2%,105%,112%,90.4%,120%,111%,,
CN1CCN(CCS(=O)(=O)Nc2cc(-c3ccc4ncnc(Nc5ccc(F)c(Cl)c5)c4c3)cnc2Cl)CC1,24.5%,12%,22.1%,10.1%,16.5%,20.2%,-75.9% (active),-3.28% (active),4.33% (active),-52.2% (active),-22.2% (active),27.7%,18.2%,1.24% (active),23.2%,6.32% (active),8.02% (active),-49.7% (active),,
O=C(c1ccc(O)cc1)C1[C@H](c2ccc(Cl)cc2)[C@@H](c2ccccc2)NC12C(=O)Nc1ccccc12 (some centres undefined),-70.8% (active),-66.3% (active),43.5%,13.2%,-0.272% (active),1.61% (active),-92.9% (active),-22.4% (active),,,8.32% (active),-83.8% (active),3.54% (active),11.8%,3.11% (active),3.82% (active),-7.04% (active),-34.3% (active),,-2.62% (active)
Clc1ccc2c(NCCNC34CC5CC(CC(C5)C3)C4)ccnc2c1,-82% (active),-50.8% (active),-74.9% (active),-54.2% (active),-61.8% (active),-5.27% (active),-96% (active),,-93.5% (active),-88% (active),-67.5% (active),-74.5% (active),-98.6% (active),-94.7% (active),-95.8% (active),-80.8% (active),4.53% (active),-23.1% (active),-91.5% (active),-94.2% (active)
O=C(NNC(=S)NCCc1ccccc1)c1ccc(OCc2nc3ccc(Cl)cc3[nH]2)cc1,66.9%,100%,128%,75.6%,88.2%,67.1%,41.6%,,101%,71.6%,66.1%,73.1%,54.1%,83.8%,81.1%,79.9%,58.9%,39.7%,80.4%,166%
COc1cc(CNC(=O)C[C@H](C)CCC=C(C)C)ccc1OCc1cn(-c2cccc(C(F)(F)F)c2)nn1,56.8%,96.6%,65.2%,97.2%,51%,82.5%,78.8%,,91.6%,111%,92.1%,27.1%,75.7%,102%,77.6%,73.6%,97.1%,84.8%,80.7%,91%
